PubChem BioAssay AID873 (PCMD, 2007)
About 1,300 (0.62%) of roughly 210,000 compounds were called active.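 How the source made its calls: active means inhibition of 40% or more; inactive means the rest.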 Shown is part of a subset that was picked to be rich in actives.

target: Kallikrein-5 (Homo sapiens) (UniProt Q9Y337); test: inhibition of kallikrein 5 (hK5) activity – biochemical, 1536-well, primary screen (AID 873); details: recombinant hK5, fluorogenic AMC substrate cleavage; at 5 µM; stronger effect = higher value;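 further: 0% = enzyme controls without compound and 100% = no-enzyme blanks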
Sequence (Q9Y337 67-293 limits assumed): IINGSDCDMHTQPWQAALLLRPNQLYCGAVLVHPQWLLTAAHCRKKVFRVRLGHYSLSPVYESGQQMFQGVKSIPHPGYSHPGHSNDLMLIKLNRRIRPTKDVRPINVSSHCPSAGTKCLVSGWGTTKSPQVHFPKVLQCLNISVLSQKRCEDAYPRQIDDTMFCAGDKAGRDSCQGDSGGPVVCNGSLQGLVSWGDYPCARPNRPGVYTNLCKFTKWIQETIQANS

inhibition, inactive:
Cc1ccccc1NC(=O)C(C)c1ccc(-c2ccccc2)c(F)c1 (stereo not drawn) 1.97%, O=C(O)CCCCCCCCCC[n+]1ccccc1 -3.11%, CCOC(=O)c1ccc(NC(=O)c2cc(=O)[nH]c3ccccc23)cc1 -1.31%, CCOC(=O)c1ccc(NC(=O)Cn2cnc3cc(C)c(C)cc32)cc1 3.77%, O=C(c1cccc(C(=O)N2CCc3ccccc32)n1)N1CCc2ccccc21 -28.7%, Cc1cccc(C)c1Nc1c(-c2ccccc2O)nc2ncccn12 -0.27%, CSc1nnc(-c2ccc(C(F)(F)F)cn2)o1 2.93%, O=C(CNCCC1=CCCCC1)Nc1ccccc1N1CCCCCC1 -0.35%, Cc1cccc(C)c1OCC(O)CN1CCCCC1 (stereo not drawn) -7.75%, O=C(O)c1ccc(NC(=O)C2CCCCC2)cc1 -4.28%, COCCNC(=O)Cn1cc(C(=O)c2cccs2)c2ccccc21 -5.68%, Cc1ccc(-c2nc(SCC(=O)Nc3ccccc3OC(F)F)c3c(C)c(C(=O)O)sc3n2)cc1 0.7%, Cc1nc2nc(SCC(=O)c3ccccc3)[nH]c2cc1Br 1.2%, CNc1ccc([N+](=O)[O-])cc1C(=O)O -11.4%, CCN1C(=O)/C(=c2\s/c(=C3\Sc4ccccc4N3C)c(=O)n2C)N(C)C1=S 2.3%, CC1CN(c2nc(Nc3ccccc3)nc(N)c2[N+](=O)[O-])CC(C)O1 (stereo not drawn) 1.28%, O=C(O)c1ccc(/C=N/NC(=S)NCc2ccccc2)cc1 -1.6%, C=CCN(c1ccccc1C(=O)NCC(=O)OCC)S(=O)(=O)c1ccc(C)cc1 -3.06%, Cc1ccc(Nc2c3c(nc4ccccc24)CCC3)cc1 -1.22%, CCc1nc2sc(C(=O)O)c(N)c2c2c1CCCC2 -8.59%, CCOc1ccc(/C(O)=C2\C(=O)C(=O)N(c3ccc(OC)cc3)C2c2ccccc2[N+](=O)[O-])cc1 (stereo not drawn) -0.1%, Cc1ccccc1CSc1nnc(CCCCCNC(=O)OC(C)(C)C)o1 0.98%, O=C(Nc1ccccc1-c1nnn(CC(=O)N2CCN(c3ccccc3)CC2)n1)c1cccs1 8.06%

inhibition, active:
C/C(=N\NC(=S)NCc1ccccc1)c1ccc(Cl)cc1 56.7%, Cc1ncn2cc(-c3ccc(Cl)cc3Cl)[nH]c(=O)c12 63%, CSc1ccccc1C(=O)Nc1cccc(C(C)=O)c1 45%, O=C(Nc1ccccc1-c1ccccc1)c1cccs1 40%, COc1cccc2c1OCC1COc3c(c(=O)n(C)c(=O)n3C)C21 (stereo not drawn) 50.2%
